{
  "source": "PubChem BioAssay (Tox21)",
  "note": "Inconclusive results are not listed. Calls of active or inactive are those of the source. The call rests on the fitted dose curve.",
  "data": [
    {"test": "qHTS assay for small molecule agonists of the p53 signaling pathway (AID 651631); further: nearly all actives have a fitted effect of over 15% in size", "settings": "HCT-116 p53RE-bla reporter, beta-lactamase FRET ratio, 16 h; series mostly up to 73.3 µM", "source_text": "U.S. Tox21 Program National Center for Advancing Translational Sciences [NCATS] NIH Chemical Genomics Center [NCGC] U.S. Environmental Protection Agency [EPA] National Institutes of Environmental Health Sciences [NIEHS] National Toxicology Program [NTP] U.S. Food and Drug Administration [FDA] Tox21 Assay Overview: p53, a tumor suppressor protein, is activated following cellular insult, including DNA damage and other cellular stresses. The activation of p53 regulates cell fate by inducing DNA repair, cell cycle arrest, apoptosis, or cellular senescence. The activation of p53, therefore, is a good indicator of DNA damage and other cellular stresses. The CellSensor p53RE-bla HCT-116 cell line (Invitrogen) contains a stably integrated beta-lactamase reporter gene under control of the p53 response elements. The activation of the reporter gene under culture conditions can be detected by fluorescence intensity. This cell line was used to screen the Tox21 compound library in a 1536-well plate format and to identify agonists that activate the p53 signaling pathway.\nTox21 Assay Protocol Summary: The p53RE-bla cells were dispensed at 4,000 cells/5 ul/well in 1536-well black wall/clear bottom plates using a Multidrop dispenser. After the assay plates were incubated at a 37 C/5% CO2 incubator for 5 hours, 23 nL of compounds dissolved in DMSO, positive controls or DMSO only was transferred to the assay plate by a pin tool. The plates were incubated at 37 C for 16 hours. After 1 uL of LiveBLAzerTM B/G FRET substrate was added using a Flying Reagent Dispenser, the plates were incubated at room temperature for 2 hours, and fluorescence intensity was measured by an Envision plate reader.", "values": [
      {"smiles": "CN(C)CCCSc1ccccc1NC(=O)/C=C/c1ccccc1", "outcome": "inactive"},
      {"smiles": "Cc1cc(O)cc2c1O[C@](C)(CCC[C@H](C)CCC[C@H](C)CCCC(C)C)CC2", "outcome": "inactive"},
      {"smiles": "O=[N+]([O-])c1ccc(F)cc1F", "outcome": "inactive"},
      {"smiles": "CC(C)CNCC(C)C", "outcome": "inactive"},
      {"smiles": "CCCCCSCCCCC", "outcome": "inactive"},
      {"smiles": "CCCN(CCC)CCc1cccc2c1CC(=O)N2", "outcome": "inactive"},
      {"smiles": "O=C(O)COc1nn(Cc2ccccc2)c2ccccc12", "outcome": "inactive"},
      {"smiles": "CC(C)CCCC(C)N", "note": "(stereo not given)", "outcome": "inactive"},
      {"smiles": "OC[C@]1(O)OC[C@@H](O)[C@H](O)[C@@H]1O", "outcome": "inactive"},
      {"smiles": "COc1c(N2C[C@@H]3CCCN[C@@H]3C2)c(F)cc2c(=O)c(C(=O)O)cn(C3CC3)c12", "outcome": "inactive"},
      {"smiles": "CCCCCCOC(=O)CCCCC(=O)OCCCCCC", "outcome": "inactive"},
      {"smiles": "N=C(N)c1ccc(OCCCOc2ccc(C(=N)N)cc2)cc1", "outcome": "inactive"},
      {"smiles": "Nc1ccc(S(=O)(=O)Nc2ccnn2-c2ccccc2)cc1", "outcome": "inactive"},
      {"smiles": "CS(=O)(=O)O", "outcome": "inactive"},
      {"smiles": "CC/C=C\\CC/C=C/C(OCC)OCC", "outcome": "inactive"},
      {"smiles": "NS(=O)(=O)c1cc(C(=O)O)cc(N2CCCC2)c1Oc1ccccc1", "outcome": "inactive"},
      {"smiles": "COC(=O)c1cc(C(=O)OC)cc(S(=O)(=O)O)c1", "outcome": "inactive"},
      {"smiles": "COc1nc(N)nc2c1ncn2[C@@H]1O[C@H](CO)[C@@H](O)[C@@H]1O", "outcome": "inactive"},
      {"smiles": "Nc1nc2c(ncn2COC(CO)CO)c(=O)[nH]1", "outcome": "inactive"},
      {"smiles": "C=CCS(=O)(=O)O", "outcome": "inactive"},
      {"smiles": "CC(=O)CC(C)(C)C1CCCCC1", "outcome": "inactive"},
      {"smiles": "CC/C=C\\CCOC(C)=O", "outcome": "inactive"},
      {"smiles": "Cn1c(N)c(N=O)c(=O)n(C)c1=O", "outcome": "inactive"},
      {"smiles": "CCOC(C)(C)C", "outcome": "inactive"},
      {"smiles": "C=C(C)C(=O)OCCCCCCCC(C)C", "outcome": "inactive"},
      {"smiles": "CC(C)NCC(O)c1ccc(NS(C)(=O)=O)cc1", "note": "(stereo not given)", "outcome": "inactive"},
      {"smiles": "O=C1OC(=O)C2CCCCC12", "note": "(stereo not given)", "outcome": "inactive"},
      {"smiles": "NC(=O)Nc1ccccc1", "outcome": "inactive"},
      {"smiles": "CC(C(=O)O)c1ccc(CC2CCCC2=O)cc1", "note": "(stereo not given)", "outcome": "inactive"},
      {"smiles": "N#Cc1ccc(C2CCCc3cncn32)cc1", "note": "(stereo not given)", "outcome": "inactive"},
      {"smiles": "CC(=O)c1ccccc1O", "outcome": "inactive"},
      {"smiles": "Cc1cccn2c(=O)c(-c3nnn[nH]3)cnc12", "outcome": "inactive"},
      {"smiles": "O=C1CCCCCCCCCCCN1", "outcome": "inactive"},
      {"smiles": "Brc1c(NC2=NCCN2)ccc2nccnc12", "outcome": "inactive"},
      {"smiles": "CCCCCCCCS(=O)(=O)Cl", "outcome": "inactive"},
      {"smiles": "C/C=C(\\C)C#N", "outcome": "inactive"},
      {"smiles": "COC(=O)[C@@H](N)Cc1ccc(O)c(O)c1", "outcome": "inactive"},
      {"smiles": "CCn1ccnc1CC1COc2ccccc2O1", "note": "(stereo not given)", "outcome": "inactive"},
      {"smiles": "CCC(C)C1CCCCC1=O", "note": "(stereo not given)", "outcome": "inactive"},
      {"smiles": "CCCCC(CC)COC(=O)c1ccccc1O", "note": "(stereo not given)", "outcome": "inactive"}
    ]}
  ]
}
